This is an account of results in PubChem BioAssay (NCATS).

One assay concerns PA-1. Description: Primary qHTS to identify gynecologic anti-cancer compounds using libraries of approved drugs and bioactive compounds (AID 1345084). Also: % is scaled to controls: 0 for no effect and ±100 for the full control effect; nearly all actives have a fitted effect of over 55% in size. As to conditions: Gynecologic cancer cell panel viability, ATPlite luminescence, 48 h; series mostly up to 57.5 µM. The method, boiled down: (§1)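 Cells, 1,000 per well, were allowed to settle for 16 h at 37 C before compound addition. Five concentrations were tested for 48 h, and viability was read by ATPlite luminescence after 15 min at room temperature.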

For the next assay, the system named is SKOV3. The assay is described as above. As to conditions: Gynecologic cancer cell panel viability, ATPlite luminescence, 48 h; series mostly up to 57.5 µM. The method, boiled down: as §1
In a further assay the test system is Tov-21-G. The assay is described as above. As to conditions: Gynecologic cancer cell panel viability, ATPlite luminescence, 48 h; series mostly up to 57.5 µM. An outline of the steps: as §1
A general note: ATP-based viability assays read luminescence as a measure of living cells.

Another assay relates to Tov112D. Described as above. As to conditions: Gynecologic cancer cell panel viability, ATPlite luminescence, 48 h; series mostly up to 57.5 µM. An outline of the steps: as §1
Assay [1] can be described thus: Drug repurposing screens with cells derived from glioblastoma tumor samples (AID 1345199). Also: nearly all actives have a fitted effect of over 40% in size. Also: potency is read from the fitted curve at half-maximal effect. As to activity, negative = cell killing: % is scaled to controls: 0 for no effect and ±100 for the full control effect. As to conditions: GBM patient neurospheres viability, ATP luminescence, 48 h. The method, boiled down: (§2)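 Four patient lines of CD133+ GBM neurospheres were screened at several concentrations; hits were retested in those lines plus three slower-growing GBM lines, using 48-hour treatment and ATP-based viability.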

The subject of a further assay is astro. The assay is described as above. As to conditions: viability, ATP luminescence, 48 h; series mostly up to 45.9 µM. An outline of the steps: as §2
Assay [2] has as its target Nuclear receptor subfamily 1 group I member 2 (Rattus norvegicus) (UniProt Q9R1A7). Description: qHTS assay for small molecule activators of the rat pregnane X receptor (rPXR) signaling pathway (AID 651751; call rule not given here; also: 0% is about no effect). As to conditions: rPXR reporter cells, luciferase (One-Glo), 24 h.
Where [3] appears, read: at 45.9 µM (top of the series), tumour line B.
[4] abbreviates: at 45.9 µM (top of the series), tumour line D.
Setting [5] is: at 46 µM (top of the series), tumour line A.
The mark [6] stands for this setting: at 46.1 µM (top of the series), tumour line C.

“And” between values parts separate entries of the source, which are not always exact repeats. Equal values may be shown once. Unmarked numbers belong to inactive results. Results filed as inconclusive are left out. Some compounds were tested as several samples or in several runs, with calls that do not always agree. The source made the active and inactive calls. Unless noted, calls follow the shape of the dose curve; as a rule, active = well fitted curve in the direction sought with a large enough effect; inconclusive = small, poorly fitted or top-dose-only effect, or another doubt; inactive = no such curve, though single readings can be large; an effect the other way counts as inactive or inconclusive.

Nuclear receptor subfamily 1 group I member 2 (Rattus norvegicus), sequence (Q9R1A7 whole entry, looked up): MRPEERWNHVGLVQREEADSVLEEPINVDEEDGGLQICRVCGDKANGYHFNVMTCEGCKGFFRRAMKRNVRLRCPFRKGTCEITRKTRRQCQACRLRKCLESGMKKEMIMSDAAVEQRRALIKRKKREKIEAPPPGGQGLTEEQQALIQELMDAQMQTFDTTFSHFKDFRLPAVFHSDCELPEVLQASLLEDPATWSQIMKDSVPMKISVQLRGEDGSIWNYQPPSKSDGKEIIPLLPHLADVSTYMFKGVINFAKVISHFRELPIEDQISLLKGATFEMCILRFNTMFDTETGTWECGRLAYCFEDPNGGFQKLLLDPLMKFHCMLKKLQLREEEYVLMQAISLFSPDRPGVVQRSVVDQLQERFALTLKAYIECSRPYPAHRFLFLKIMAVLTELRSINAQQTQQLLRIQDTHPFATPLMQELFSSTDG

Take `NC(=O)c1ncn([C@@H]2O[C@H](CO)[C@@H](O)[C@H]2O)c1O`: the Potency result in the assay on PA-1, with SKOV3, with Tov-21-G, in the assay with Tov112D and in the assay with astro was “inactive” each time. The activity, negative = cell killing in assay [1] (setting [3]) was -12.1%; in assay [1] (setting [4]), 11.4%; in assay [1] (setting [5]) it was -0.128%; in assay [1] (setting [6]), -22.4%.
Turning to `CC(=O)OCC1=C(C(=O)O)N2C(=O)[C@@H](NC(=O)Cc3cccs3)[C@H]2SC1`, the Potency entry with PA-1, in the assay with SKOV3, in the assay on Tov-21-G, in the assay on Tov112D and in the assay with astro was “inactive” throughout. The activity, negative = cell killing in assay [1] (setting [3]) was 5.86%; in assay [1] (setting [4]), -7.52%; in assay [1] (setting [5]), -19.9%; in assay [1] (setting [6]) it was -19.9%.
As for `C[N+](C)(C)CCOC(=O)CCC(=O)OCC[N+](C)(C)C`, the Potency entry in the assay on PA-1, in the assay with SKOV3, in the assay on Tov-21-G, in the assay on Tov112D and with astro was “inactive” in each case. The activity, negative = cell killing was 5.74% in assay [1] (setting [3]), -9.68% in assay [1] (setting [4]), -19.2% in assay [1] (setting [5]) and 9.88% in assay [1] (setting [6]).
As to `CN(C)C(=O)Oc1ccc[n+](C)c1`, the Potency entry in the assay on PA-1, with SKOV3, with Tov-21-G, in the assay on Tov112D and in the assay on astro was “inactive” throughout. Besides, the activity, negative = cell killing in assay [1] (setting [3]) is 5.33%; in assay [1] (setting [4]), -8.24%; in assay [1] (setting [5]), -28.3%; in assay [1] (setting [6]), -15.6%.
As to `Fc1ccc(C(c2ccc(F)cc2)N2CCN(C/C=C/c3ccccc3)CC2)cc1`, the Potency entry with PA-1, in the assay with SKOV3, with Tov-21-G and in the assay on Tov112D was “inactive” each time.
As to `CC(=O)OC(C)C[N+](C)(C)C` (configuration not stated), the Potency entry with PA-1, in the assay with SKOV3, in the assay on Tov-21-G, in the assay with Tov112D and with astro was “inactive” throughout. Besides, the activity, negative = cell killing in assay [1] (at 20 µM (top of the series), tumour line C) was 12%; in assay [1] (at 21.2 µM (top of the series), tumour line B) it was 6.44%; in assay [1] (at 21.2 µM (top of the series), tumour line D) it was -7.66%; in assay [1] (at 21.3 µM (top of the series), tumour line A) it was -14.4%.
Consider `COCCc1ccc(OCC(O)CNC(C)C)cc1` (configuration not stated), for which the Potency result with PA-1, in the assay with SKOV3, in the assay with Tov-21-G, in the assay on Tov112D and in the assay on astro was “inactive” each time. Moreover, the activity, negative = cell killing is -10.1% and -7.19% and -6.43% in assay [1] (setting [3]); 1.85% and 20.6% and -26.1% in assay [1] (setting [4]); -33.9% in assay [1] (setting [5]); -0.129% and -0.523% in assay [1] (setting [6]).
Take `CNCCC(Oc1ccccc1OC)c1ccccc1` (configuration not stated): the Potency result in the assay with PA-1, in the assay with SKOV3, with Tov-21-G, in the assay on Tov112D and in the assay on astro was “inactive” each time. Also, the activity, negative = cell killing was -10.4% in assay [1] (setting [3]), -19.1% in assay [1] (setting [4]) and -16.2% in assay [1] (setting [6]). Further, the Potency in assay [1] (tumour line A) is 12.6 µM (active).
With `FC(F)(F)c1ccccc1-n1ccnc1`, the Potency entry with PA-1, with SKOV3, in the assay with Tov-21-G, in the assay with Tov112D and in the assay on astro was “inactive” in each case. The activity, negative = cell killing in assay [1] (setting [3]) is -13.1%; in assay [1] (setting [4]) it was -9.1%; in assay [1] (setting [5]), -27.4%; in assay [1] (setting [6]) it was -16.7%.
With `CN(C)C(=O)Oc1cccc([N+](C)(C)C)c1`, the Potency entry in the assay on PA-1, in the assay on SKOV3, with Tov-21-G, in the assay with Tov112D and in the assay on astro was “inactive” in each case. Besides, the activity, negative = cell killing was -0.104% in assay [1] (setting [3]), 10.8% in assay [1] (setting [4]), -24.8% in assay [1] (setting [5]) and -4.3% in assay [1] (setting [6]).
For the compound `Cc1ccc(=O)n(-c2ccccc2)c1`, the Potency entry in the assay with PA-1, in the assay with SKOV3, with Tov-21-G, with Tov112D and in the assay on astro was “inactive” throughout. The activity, negative = cell killing in assay [1] (setting [3]) is -7.87%; in assay [1] (setting [4]), 11.3%; in assay [1] (setting [5]) it was -13.3%; in assay [1] (setting [6]), -7.43%.
Consider `COc1ccc([C@@H]2Sc3ccccc3N(CCN(C)C)C(=O)[C@@H]2OC(C)=O)cc1`, for which the Potency entry with PA-1, with SKOV3, in the assay on Tov-21-G and with Tov112D was “inactive” throughout. Further, in assay [1] (setting [6]), the activity, negative = cell killing was -13.9%.
In the case of `CC1=C(C)C(=O)C(CCCCC#CCCCC#CCO)=C(C)C1=O`, the Potency entry in the assay with PA-1, in the assay on SKOV3, in the assay with Tov-21-G and with Tov112D was “inactive” in each case.
`CCCOc1ccccc1-c1nc2n[nH]nc2c(=O)[nH]1`: the Potency result with PA-1, in the assay on SKOV3, in the assay on Tov-21-G, with Tov112D and in the assay on astro was “inactive” each time. The activity, negative = cell killing was -4.45% in assay [1] (setting [3]), -8.24% in assay [1] (setting [4]), -28% in assay [1] (setting [5]) and -19% in assay [1] (setting [6]).
On to `CCn1cc(C(=O)O)c(=O)c2cc3c(cc21)OCO3`, for which the Potency result in the assay on PA-1, in the assay on SKOV3, in the assay on Tov-21-G, in the assay with Tov112D and with astro was “inactive” in each case. Further, the activity, negative = cell killing in assay [1] (setting [3]) was -1.33%; in assay [1] (setting [4]), -1.7%; in assay [1] (setting [5]), -12.9%; in assay [1] (setting [6]), -10%.
Regarding `NC(=Nc1ccccc1)Nc1ccccc1`, the Potency result with PA-1, in the assay on SKOV3, with Tov-21-G, in the assay on Tov112D and in the assay with astro was “inactive” each time. For the same compound, the activity, negative = cell killing in assay [1] (setting [3]) was -2.03%; in assay [1] (setting [4]), -11.9%; in assay [1] (setting [6]) it was 5.57%; in assay [1] (at 91.6 µM (top of the series), tumour line B) it was -24.2%; in assay [1] (at 91.6 µM (top of the series), tumour line D) it was -23%; in assay [1] (at 99.2 µM (top of the series), tumour line C) it was 19%. For the same compound, in assay [1] (tumour line A), the Potency was 25.1 µM (active). Besides, in assay [2], the max response is -0.275% and 5.17%.
For the compound `CCOC(=O)c1cnc2c(cnn2CC)c1NN=C(C)C`, the Potency result in the assay on PA-1, in the assay on SKOV3, in the assay on Tov-21-G, with Tov112D and in the assay with astro was “inactive” each time. Moreover, the activity, negative = cell killing is -11.6% in assay [1] (setting [3]), -28.3% in assay [1] (setting [4]) and -18.1% in assay [1] (setting [6]). Besides, the Potency in assay [1] (tumour line A) was 11.2 µM (active).
On to `O=C(O)CN(CCOCCOCCN(CC(=O)O)CC(=O)O)CC(=O)O`, for which the activity change, negative = cytotoxicity in the assay on PA-1 was -1.54% [at 0.462 µM]; with SKOV3, 17.7% [at 0.462 µM]; with Tov-21-G it was 1.63% [at 0.462 µM]; in the assay on Tov112D it was 6.01% [at 0.462 µM]. Also, the activity, negative = cell killing in assay [1] (setting [3]) was -21%; in assay [1] (setting [4]), -7%; in assay [1] (setting [5]), -22.8%; in assay [1] (setting [6]), 4.28%. Besides, the Potency entry in the assay on astro is “inactive”.
